The campaign covered roughly 360,000 compounds. About 10,000 (2.8%) were called active. About 4% were inconclusive and are not listed. The call rests on the fitted dose curve; in most records, active means well fitted inhibition curve with a large enough effect; inconclusive means small, poorly fitted or top-dose-only effect; inactive means flat fitted curve, though single readings scatter. The list comes from a sample in which actives are over-represented; it also holds similar structures and randomly drawn compounds.
On the % scale 0 is the no-effect control and ±100 the full control effect; potency means the concentration at half of the fitted maximal effect.

Serine/threonine-protein kinase PLK1 (Homo sapiens), sequence (P53350 whole entry, looked up, the tested form may be a part): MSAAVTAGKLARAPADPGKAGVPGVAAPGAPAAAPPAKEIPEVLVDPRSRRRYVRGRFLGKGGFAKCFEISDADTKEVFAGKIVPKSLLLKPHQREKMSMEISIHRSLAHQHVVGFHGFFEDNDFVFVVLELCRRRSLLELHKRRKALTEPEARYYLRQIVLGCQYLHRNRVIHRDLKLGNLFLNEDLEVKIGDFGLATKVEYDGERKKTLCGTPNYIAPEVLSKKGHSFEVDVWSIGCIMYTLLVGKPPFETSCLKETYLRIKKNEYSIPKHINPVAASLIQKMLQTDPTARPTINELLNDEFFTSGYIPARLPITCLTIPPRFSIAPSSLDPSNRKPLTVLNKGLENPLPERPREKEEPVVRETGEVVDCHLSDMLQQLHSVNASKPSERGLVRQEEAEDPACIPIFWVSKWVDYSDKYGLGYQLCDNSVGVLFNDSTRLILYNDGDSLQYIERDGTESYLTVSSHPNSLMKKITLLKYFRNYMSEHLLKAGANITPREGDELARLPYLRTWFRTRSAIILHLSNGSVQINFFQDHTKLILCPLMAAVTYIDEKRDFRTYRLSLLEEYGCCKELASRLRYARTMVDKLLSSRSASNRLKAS

The test addresses Serine/threonine-protein kinase PLK1 (Homo sapiens) (UniProt P53350). Briefly: qHTS for Inhibitors of PLK1-PDB (polo-like kinase 1 - polo-box domain): Primary Screen. Further: nearly all actives have a fitted effect of over 65% in size. On max response, negative = inhibition: series mostly up to about 57 µM. The settings on record: Plk1 PBD binding of FITC phosphopeptide, fluorescence polarization. A general note: Quantitative high-throughput screening tests each substance at several concentrations.
With `CCCCC[C@@H]1C=C(C(=O)OCC)[C@H](c2ccccc2)N1S(=O)(=O)c1ccc(C)cc1`, the max response, negative = inhibition was -0.281% (inactive). `C/C(=N\Nc1cccc(C(=O)O)c1)c1ccc2c(c1)Nc1ccccc1S2`: the Potency was 26.7 µM (active).

For the compound `CN(C)C(=O)c1cccc(-c2cnc3c(NC=O)cc(-c4ccc(C(=O)N5CCOCC5)cc4)cn23)c1`, the max response, negative = inhibition was -14.7% (inactive). The same measure, in the same setting: then `CSc1ccccc1NC(=O)CN(C)CC(=O)Nc1ccc(Cl)cc1[N+](=O)[O-]`, with -4.66% (inactive).

On to `O=[N+]([O-])c1cc(S(=O)(=O)Nc2cccc(Cl)c2)ccc1N=Nc1c(O)[nH]c2ccccc12`, for which the Potency is 84.4 µM (active).

Turning to `COc1ccc(C(C)(O)c2nc(-c3ccc(C)c(C)c3)cs2)cc1` (stereo unspecified), the max response, negative = inhibition is -4.12% (inactive). Still for that read-out and setting: then `CCN(Cc1ccncc1)C(=S)Nc1ccccc1C`, with -0.726% (inactive); and `CC1(C(=O)O)CCN1C(=O)/C=C/c1ccccc1` (stereo unspecified), with -4.73% (inactive). With `COC(=O)C[C@H]1C=C[C@@H](NS(=O)(=O)c2ccc(C)cc2)[C@@H](CO)O1`, the max response, negative = inhibition is 2.12% (inactive).

`c1ccc(CSc2nnc(-c3ccco3)c(-c3ccco3)n2)cc1`: the Potency was 11.2 µM (active).

As to `O=C(O)c1ccccc1NC(=S)NC(NC(=O)c1ccccc1[N+](=O)[O-])C(Cl)(Cl)Cl` (stereo unspecified), the Potency was 26.7 µM (active). Take `CC1Cc2ccccc2N1C(=O)CSc1nnc(C2CC2)n1C` (stereo unspecified): the Potency is 21.2 µM (active). For the compound `CCN(CC)c1ncnc2c1ncn2[C@H]1CN(Cc2cccs2)C[C@@H](CO)O1`, the max response, negative = inhibition was 2.82% (inactive). On the same count and under the same terms, then `CC1(C(=O)NS(=O)(=O)Cc2cccc(Cl)c2)CCN1C(=O)Cc1ccc(Cl)cc1Cl` (stereo unspecified), with -4.29% (inactive). The same measure, in the same setting: then `c1ccc(Cc2ccc(OCCn3ccnc3)cc2)cc1`, with 4.09% (inactive). In the case of `C[C@@H]1CN([C@@H](C)CO)C(=O)CCCn2nncc2CO[C@@H]1CN(C)S(=O)(=O)c1ccc(-c2ccccc2)cc1`, the max response, negative = inhibition was -14.2% (inactive).

For `COc1ccc(CNC(=O)C2CCN(S(=O)(=O)c3ccc(SC)cc3)CC2)cc1`, the max response, negative = inhibition was -7.7% (inactive). Same read-out and setting: the figure for `Cc1ccc(SCc2cc(=O)[nH]c(N3CCCCC3)n2)cc1` is -8.91% (inactive); for `CCOc1ccc(-c2cc(C(=O)N/N=C/c3ccc(O)cc3)c3ccccc3n2)cc1` it is 1.12% (inactive); for `O=C(C1Cc2ccccc2CN1C(=O)c1ccco1)N1CCN(c2ccccc2)CC1` (stereo unspecified) it is -14.9% (inactive). The same measure, in the same setting: then `Cc1cccc(C)c1Cn1c(C)c(C(=O)NCc2cccc(Cl)c2)sc1=O`, with -19.8% (inactive); and `CN(C(=O)c1ccccn1)c1nnc(-c2ccccn2)s1`, with 1.77% (inactive). `Cc1ccc(C(=O)NC(=S)Nc2ccc(N3CCOCC3)cc2)cc1`: the max response, negative = inhibition was -12.8% (inactive).

As to `c1cc(-c2ccc3[nH]ccc3c2)n2ccnc2c1`, the max response, negative = inhibition was -9% (inactive).

Turning to `Cc1ccccc1-c1csc(C(O)c2cccc(Cl)c2)n1` (stereo unspecified), the max response, negative = inhibition was -10.6% (inactive).

With `N#Cc1c(-c2ccccc2)nc(SCc2ccc([N+](=O)[O-])cc2)[nH]c1=O`, the Potency is 26.7 µM (active).

As to `CC(C)Nc1ncnc2c1ncn2[C@H]1CN(Cc2ccncc2)C[C@@H](CO)O1`, the max response, negative = inhibition was 0.157% (inactive). On the same count and under the same terms, then `COc1ccc(CC(N)c2csc(NC(=O)Cc3ccccc3)n2)cc1` (stereo unspecified), with -4.52% (inactive). Same read-out and setting: the figure for `COc1ccc(-c2cc(NC=O)c3ncc(-c4cccc(C(=O)N(C)C)c4)n3c2)c(OC)c1` is -16.4% (inactive); for `CC(=O)N1CCc2c(sc(NC(=O)CCS(=O)(=O)c3ccccc3)c2C#N)C1` it is -11.3% (inactive).

`CC(C)(C)CC(=O)Nc1nc(C(N)Cc2ccc(C(F)(F)F)cc2)cs1` (stereo unspecified): the max response, negative = inhibition is -8.43% (inactive). On to `COc1ccc(OC)c(NC(=O)c2cc(-c3cc(F)ccc3OCC3CCCO3)n[nH]2)c1` (stereo unspecified), for which the max response, negative = inhibition is 1.76% (inactive). The same measure, in the same setting: the figure for `NNC(=O)c1cnn(-c2ccccc2)c1C(F)(F)F` is -2.55% (inactive); for `CCN(C(=O)CSc1cccc[n+]1[O-])c1ccccc1` it is 4.89% (inactive); for `CCCS(=O)(=O)NC(=O)C1(C)CCN(C(=O)c2sccc2C)C1` (stereo unspecified) it is -7.96% (inactive). Same read-out and setting: then `Cc1ccc(NC(=O)CCNS(=O)(=O)c2ccc3c(c2)oc(=O)n3C)cc1C`, with 0.556% (inactive).

In the case of `CC(=O)C[C@@H]1OC[C@H](CO)N1S(=O)(=O)c1ccc(C)cc1`, the max response, negative = inhibition was -6.97% (inactive). The same measure, in the same setting: the figure for `CC(=O)Nc1cc(-c2ccccc2F)cn2c(-c3cccc(C(F)(F)F)c3)cnc12` is -1.88% (inactive); for `CC[C@@H]1CC2=C(C(=O)OC(C)(C)O2)[C@@H](CC)O1` it is 0.545% (inactive). Regarding `CCS(=O)(=O)C1=NSC2=NC(=O)/C(=C\c3ccc(OS(=O)(=O)c4ccccc4)cc3)C(=N)N21`, the Potency is 29.9 µM (active).

For `COC(=O)c1nc(NC(=O)c2ccccc2)n[nH]1`, the Potency is 26.7 µM (active). Consider `COc1cccc(NC(=O)N(C)C[C@@H]2Oc3ncc(Br)cc3C(=O)N([C@@H](C)CO)C[C@H]2C)c1`, for which the max response, negative = inhibition was -14.8% (inactive). For `Cc1ccc2nc(N3C(=O)C(O)=C(C(=O)c4ccco4)C3c3cccc(O)c3)sc2c1` (stereo unspecified), the Potency is 18.9 µM (active). Turning to `CC(C)Oc1ccc(CN2CCC2(C)C(=O)NCc2ccc(C(F)(F)F)cc2)cc1` (stereo unspecified), the max response, negative = inhibition was 6.37% (inactive). Same read-out and setting: the figure for `CCc1nc2ccc(C(=O)NCc3ccc(OC)cc3)cn2c1N(CC)Cc1cccc(Br)c1` is -13.2% (inactive); for `COc1ccc([C@H]2C[C@@H](n3cc(COC(=O)c4ccccc4)nn3)[C@H](O)CN2C(=O)c2cccs2)cc1` it is -9.99% (inactive); for `O=C(C[C@H]1C[C@@H]2c3cc(NC(=O)C4CCC4)ccc3O[C@@H]2[C@H](CO)O1)NC1CCCCC1` it is -5.12% (inactive). Consider `OC(c1ccc(Cl)cc1)c1ncc(-c2ccc(Cl)cc2)[nH]1` (stereo unspecified), for which the max response, negative = inhibition is 5.29% (inactive). Still for that read-out and setting: the figure for `CC1=C(C(=O)N2CCOCC2)CC(CC(=O)NCCCN(C)C)C(=O)N1Cc1ccc(C(C)(C)C)cc1` (stereo unspecified) is -2.35% (inactive); for `COc1cc(C=C(OC(C)=O)c2ccc3c(c2)OCO3)cc(OC)c1OC` it is -7.84% (inactive); for `Cc1cccc(C)c1NC(=O)C(c1cccc2ccccc12)n1c(=O)c(-c2ccco2)nc2ccccc21` (stereo unspecified) it is -15.3% (inactive).

Consider `Cn1cc(C2OC(=O)c3ccccc32)c2ccccc21` (stereo unspecified), for which the max response, negative = inhibition was -13.8% (inactive).

Turning to `CCOC(=O)C1(C)NC(c2ccco2)C2C(=O)N(c3ccccc3)C(=O)C21` (stereo unspecified), the max response, negative = inhibition was -2.81% (inactive). Same read-out and setting: then `CCCNC(=O)c1cc(C2CCCCN2S(=O)(=O)c2cn(C)cn2)on1` (stereo unspecified), with -4.21% (inactive); and `CNc1cc(-c2c(OC)cccc2OC)ncn1`, with -6.78% (inactive).

Consider `COC(=O)[C@@]1(Sc2ccc(C)cc2)CC(=O)N(c2cccc(SC)c2)[C@@H]1c1ccccc1`, for which the max response, negative = inhibition was -14.8% (inactive). As for `Cc1cc(C)n2nc(SCC(=O)NC(=O)NCc3ccco3)nc2n1`, the Potency is 16.8 µM (active). Consider `CCO/C=C1\C(=O)N(c2ccc(OCC)cc2)C(=O)c2ccccc21`, for which the Potency was 13.4 µM (active). Take `COc1cccc(N2C(=O)CC(N3CCc4ccccc4C3)C2=O)c1` (stereo unspecified): the max response, negative = inhibition was -2.65% (inactive). Turning to `C[C@H]1CN([C@@H](C)CO)C(=O)CCCn2cc(nn2)CO[C@@H]1CN(C)C(=O)Nc1ccccc1`, the max response, negative = inhibition is -14% (inactive). `Cc1ccc(-c2ccc(CN3C(C)C(=O)N(Cc4cn(CCC5OCCCO5)nn4)CCS3(=O)=O)cc2)cc1` (stereo unspecified): the max response, negative = inhibition was -2.81% (inactive).

Take `COc1ccc(CNC(=O)C2CCN(S(C)(=O)=O)CC2)cc1`: the Potency is 21.2 µM (active). For `COc1ccc(-c2cc3c(c4c2ccn4C)C2CCC3C2)cn1` (stereo unspecified), the max response, negative = inhibition was -0.384% (inactive). In the case of `C[C@H]1Cn2cnc(C(=O)N[C@@H](Cc3c[nH]c4ccccc34)C(=O)OC(C)(C)C)c2C(=O)N1`, the max response, negative = inhibition is -0.575% (inactive). Regarding `O=C1NC(c2ccc(-c3ccccc3[N+](=O)[O-])o2)C(C(=O)c2ccc(Cl)cc2)C(O)(C(F)(F)F)N1` (stereo unspecified), the max response, negative = inhibition is -5.49% (inactive). Still for that read-out and setting: then `COc1cccc(CNS(=O)(=O)c2ccc3c(c2)CC(C)N3C(=O)C2CCC2)c1` (stereo unspecified), with -3.29% (inactive).

With `CN(Cc1ccccc1)C(=O)[C@@H]1CCCN1C(=O)[C@@H]1CCCN1C(=O)c1c(F)cccc1F`, the max response, negative = inhibition was -9.51% (inactive). Still for that read-out and setting: then `Cc1cccc(NC(=O)CSC(N)=O)c1C`, with -17.1% (inactive); and `COc1ccc(NC(=O)c2cc(=O)[nH]c3ccccc23)cc1S(=O)(=O)N1CCOCC1`, with -1.4% (inactive).

As for `O=C1Nc2ccccc2-n2nnnc2C1N1CCN(c2cccc(C(F)(F)F)n2)CC1` (stereo unspecified), the max response, negative = inhibition was -6.8% (inactive). For the compound `CCNC(=S)Nc1ccc2c(c1)c(=O)n(C)n2Cc1ccc(Cl)cc1`, the Potency is 21.2 µM (active). On to `O=C(Cn1cnc2c(OCc3ccccc3)ncnc21)NCCCn1ccnc1`, for which the max response, negative = inhibition is -12.9% (inactive).

With `CCOC(=O)[C@]12CCCC=C1N(CCC1=CCCCC1)C(=O)[C@H](CC(=O)N1CCSCC1)C2`, the max response, negative = inhibition was 1.28% (inactive). On the same count and under the same terms, then `CCCn1c(=O)c(C(=O)Nc2cc(C)ccn2)c(O)c2ccccc21`, with -9.12% (inactive). `Cc1ccc(Cn2c(C)c(C(=O)NCc3ccccc3C(F)(F)F)sc2=O)cc1`: the max response, negative = inhibition is -12.2% (inactive). Same read-out and setting: the figure for `COc1ccc(C2/C(=C(/O)c3ccccc3)C(=O)C(=O)N2C)c(OC)c1` (stereo unspecified) is 0.389% (inactive); for `COc1ccc(-c2nnc(-c3ccc4ccccc4c3)o2)cc1` it is -4.59% (inactive). Take `COc1cc(OC)cc(C2=Cc3ccccc3C(CC(=O)c3ccco3)N2c2ccc(-c3cnc(OC)nc3)cc2)c1` (stereo unspecified): the max response, negative = inhibition is -0.0299% (inactive). Regarding `O=C(OCc1ccc([N+](=O)[O-])cc1)C1CC(=O)N(Cc2ccccc2Cl)C1` (stereo unspecified), the Potency is 29.9 µM (active).

Consider `COc1ccc(CCN2CC(C(=O)OCC(=O)NCc3ccccc3Cl)CC2=O)cc1OC` (stereo unspecified), for which the max response, negative = inhibition is -3.96% (inactive). In the case of `CCOc1ccccc1NC(=S)C(=C([O-])c1ccc2c(c1)OCCO2)[n+]1ccc(CC)cc1`, the Potency is 26.7 µM (active). Consider `CN1OC[C@@H]2CN(C(=O)C(C)(C)C)[C@H](c3ccc(-n4ccnc4)cc3)C[C@@H]21`, for which the max response, negative = inhibition was -0.5% (inactive). Still for that read-out and setting: then `COC(=O)C(Cc1c[nH]c2ccccc12)NC(=O)CCNC(=O)c1ccco1` (stereo unspecified), with 3.99% (inactive). Consider `CCCCC(=O)NNC(=S)NC(=O)C(c1ccccc1)c1ccccc1`, for which the Potency is 26.7 µM (active). Regarding `Cc1ccc(-n2c(N)c(C(=O)N3CCOCC3)sc2=S)c(C)c1`, the Potency was 18.9 µM (active). Still for that read-out and setting: the figure for `O=C(O)c1ccccc1CSc1nc2ccccc2s1` is 8.44 µM (active). `CC(C)NC(=O)N1Cc2cc(C(=O)NCC(F)(F)F)nc(-c3cccc(-c4cc5ccccc5o4)c3)c2[C@@H]1CCO`: the max response, negative = inhibition is -2.2% (inactive). Consider `CCCNC(=O)C1(C)CCN(Cc2ccc(Cl)c(Cl)c2)C1` (stereo unspecified), for which the max response, negative = inhibition is -1.65% (inactive).

For the compound `COc1ccc(OC)c(C(O)c2ncc(-c3cccc(C(F)(F)F)c3)[nH]2)c1` (stereo unspecified), the max response, negative = inhibition was 6.6% (inactive).

As to `COC(=O)c1cccc(N2C(=O)C3C4C=CC(CC4)C3C2=O)c1` (stereo unspecified), the max response, negative = inhibition was -4.67% (inactive). Still for that read-out and setting: the figure for `CC(=O)c1cccc(NC(=O)c2cc(C)nn2-c2ccccc2)c1` is 5.02% (inactive).
